Data as given in ChEMBL document CHEMBL1157539, “Thousands of chemical starting points for antimalarial lead identification” (Nature, 2010).

Experiments:
Format in all cases: functional
[1] = system: Plasmodium falciparum; assay: GSK_TCMDC: Inhibition of Plasmodium falciparum 3D7 in whole red blood cells, using parasite LDH activity as an index of growth. Test compounds present at 2uM
[2] = system: Plasmodium falciparum; assay: GSK_TCMDC: Inhibition of Plasmodium falciparum Dd2 in whole red blood cells, using parasite LDH activity as an index of growth. Test compounds present at 2uM
[3] = system: HepG2; assay: GSK_TCMDC: Percent inhibition of human HepG2 cell line. Test compounds present at 10uM.

Row | Structure (SMILES) | Inhibition [1] | Inhibition [2] | Inhibition [3]
1 | CCCCCCN1CCC(CNCc2cccc(Cl)c2)CC1.O=C(O)C(F)(F)F | 85% | 13% | 8%
2 | O=C(NC1CCN(Cc2ccc(F)cc2)CC1)c1ccc(-c2cccc(C(F)(F)F)c2)s1.O=C(O)C(F)(F)F | 83% | 11% | 88%
3 | CSc1c(CNCCCNc2cc(=O)c3ccccc3[nH]2)[nH]c2ccccc12 | 87% | 21% | 0%
4 | CN1CCN(CCCCNc2c3ccccc3nc3ccccc23)CC1 | 100% | 0% | 37%
5 | COc1ccc2nccc([C@@H](O)CN3CCC(NCc4cnc5c(c4)NC(=O)CS5)C(F)C3)c2c1.Cl (some centres undefined) | 90% | 90% | 0%
6 | CC(=O)N1N=C(c2ccc(F)cc2)Sc2c1nc(-c1ccccc1)n2C(C)=O | 99% | 67% | 0%
7 | CC(C)COc1ccc2ccccc2c1CNCCCCCCNCc1c(OCC(C)C)ccc2ccccc12.CS(=O)(=O)O | 90% | 95% | 99%
8 | O=C(Nc1ccc(F)c(Cl)c1)NC1CCN(c2ccnc3cc(Cl)ccc23)C1.O=C(O)C(F)(F)F (centres undefined) | 100% | 74% | 37%
9 | CCCCCN1CCCC1CNS(=O)(=O)c1ccc(C(=O)Nc2ccc(C(F)(F)F)cc2)cc1.O=C(O)C(F)(F)F (centres undefined) | 87% | 0% | 19%
10 | COc1ccc2nccc([C@@H](O)CN3CCC(NC(=O)C(c4cc5ccccc5s4)N4CCN(c5ccccc5OC)CC4)CC3)c2c1 (some centres undefined) | 100% | 88% | 21%
11 | CN1CCN(CC(=O)Nc2ccc(-c3csc(-c4nc5ccccc5[nH]4)c3)cc2)CC1 | 99% | 46% | 6%
12 | CCOC(=O)c1ccc(NC(=O)N[C@@H](Cc2ccccc2)C(=O)NC2CCN(Cc3ccc(OCCCN(C)C)cc3)C2)cc1 (some centres undefined) | 91% | 8% | 5%
13 | O=C(Nc1ccc(F)c(Cl)c1)c1cc([N+](=O)[O-])cc2cn[nH]c12 | 100% | 67% | 32%
14 | O=C(NC1CCN(Cc2ccccc2)CC1)c1cc(-c2ccncc2)nc2ccc(Cl)cc12 | 97% | 27% | 17%
15 | CCCCn1c(N)c(N(Cc2ccco2)C(=O)C=Cc2cc(OC)c3c(c2)OCCO3)c(O)nc1=O | 85% | 94% | 4%
16 | O=C(/C=C/c1ccc(Cl)c(Cl)c1)NCCCCCN1CCCN(C(=S)Nc2cccc(Cl)c2)CC1 | 93% | 7% | 19%
17 | CCC1N=C(N)N=C(N)N1OCc1ccc(Cl)c(Cl)c1 (centres undefined) | 93% | 90% | 54%
18 | O=C(NCc1ccc(Cl)c(Cl)c1)c1ccc(C2CCN(Cc3ccc4[nH]cnc4c3)CC2)cc1 | 100% | 31% | 1%
19 | Cc1ccc(-c2ccc3c(c2)C=C(C(=O)NC2CCN(CCNC(=O)c4cccs4)CC2)CCC3)cc1.O=C(O)C(F)(F)F | 90% | 30% | 27%
20 | O=C(Cc1cccc2ccccc12)N1CCc2cc3nccc(N4CCN5CCC[C@H]5C4)c3cc21 | 100% | 99% | 3%
21 | N#Cc1ccc(OCCN(Cc2ccccc2C(F)(F)F)c2ccc(C#N)c(C(F)(F)F)c2)cc1 | 100% | 84% | 69%
22 | O=C(NCCCCN1CCN(c2cccc3c2OCCO3)CC1)c1ccc(NC(=O)c2cc(Cl)cc(Cl)c2)cc1 | 100% | 89% | 21%
23 | COc1ccc(C2CC(=O)C3=C(C2)NC(C)=C(C(=O)OC2CCCC2)C3c2cccc(O)c2)cc1OC (centres undefined) | 100% | 98% | 8%
24 | Oc1c(C(Nc2ccccn2)c2ccco2)cc(Cl)c2cccnc12 (centres undefined) | 87% | 65% | 41%
25 | Cl.O=C(Oc1ccc(C2CNCCc3c2cc(OC(=O)c2ccc(O)cc2)c(OC(=O)c2ccc(O)cc2)c3Cl)cc1)c1ccc(O)cc1 (centres undefined) | 90% | 60% | 0%
26 | Cc1ccc(NC(=O)c2ccc(NCCCN(C)Cc3ccccc3)c([N+](=O)[O-])c2)cc1F | 100% | 61% | 12%
27 | Clc1ccc(CNCC2CCN(CC3CCCCC3)CC2)cc1Cl | 92% | 6% | 18%
28 | O=c1ccc2ccc(F)cc2n1CCN1CCC(NCc2ccc(-c3ccccn3)s2)CC1 | 98% | 30% | 0%
